Assay results taken from PubChem BioAssay (NCATS).
Values without a mark were called inactive. Calls come from the whole dose curve; as a rule, active = well fitted inhibition curve with a large enough effect; inconclusive = small, poorly fitted or top-dose-only effect; inactive = no such curve, though single readings can be large or run the other way.

assay: qHTS assay for measurement of the activity of small molecule inhibitors on Zika virus induced Caspase-3 activity in human astrocytoma cells (AID 1224859); conditions: SNB-19 ZIKV-induced caspase-3/7, luminescence, 6 h; series mostly up to 45.7 µM; activity change, negative = inhibition: at the top concentration;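 note: plate controls were ZIKV-infected untreated cells for no effect and uninfected cells for full effect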
Summary of the method: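 In SNB-19 cells plated at 250 cells/well and grown 16-20 h, compounds were applied 1 h before ZIKV (2 FFU/cell). Six hours later caspase-3/7 luminescence was recorded.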

Point of comparison: `COc1ccc(C(=O)CC2(O)C(=O)Nc3c(Cl)ccc(Cl)c32)cc1` (stereo unspecified), “activity change, negative = inhibition” value 48%. Against it:
- CCOc1ccccc1OCCNC(C)Cc1ccc(OC)c(S(N)(=O)=O)c1 (stereo unspecified) — lower, -14.5%
- NC(=O)c1c(OCc2c(F)cc(Br)cc2F)nsc1NC(=O)NCCCCN1CCCC1 — lower, 18.3%
- CCCCc1nc2cc(C=CC(=O)NO)ccc2n1CCN(CC)CC — lower, 32.5%
- CC(C)(O)c1cc2nc(-c3cnc(N)nc3)nc(N3CCOCC3)c2s1 — lower, 39.8%
- COc1cc(=C2C=c3ccccc3=N2)[nH]c1=Cc1[nH]c(C)cc1C — lower, -9.51%
- O=C(NC1CCNCC1)c1[nH]ncc1NC(=O)c1c(Cl)cccc1Cl — lower, -13%
- CCOc1cc2ncc(C#N)c(Nc3ccc(F)c(Cl)c3)c2cc1NC(=O)C=CCN(C)C — lower, 39.4%
- CC(C)(O)CCc1ccc(OCc2cc(-c3cccc(OC(F)F)c3)c3ncccc3c2)cc1 — lower, 37.1%
- COc1cc(OC2CCN(C)CC2)ccc1Nc1ncc2c(n1)n(C1CCCC1)c(=O)n2C — lower, 4.34%
- O=C(NCCS(=O)(=O)c1ccc(C(F)(F)F)cn1)c1ccc(Cl)cc1 — lower, -7.2%
- CC[C@@]1(O)C(=O)OCc2c1cc1n(c2=O)Cc2cc3cc(O)ccc3nc2-1 — lower, -4.16%
- CC(C)c1cc(-c2n[nH]c(=O)n2-c2ccc3c(ccn3C)c2)c(O)cc1O — lower, 21.2%
- Cc1cc(CN2CCN(c3c(Br)cnc4nc(-c5ccc(N6CCN(C)CC6)cc5)[nH]c34)CC2)no1 — lower, 47.8%
- c1ccc2c(CCNc3ccc(Nc4ccncc4)cc3)c[nH]c2c1 — lower, 0.323%
- CN1CCN(Cc2ccc(NC(=O)Nc3ccc(Oc4cc(NC(=O)C5CC5)ncn4)cc3)cc2C(F)(F)F)CC1 — higher, 58.9%
- C[C@@H]1COC(Nc2ccc3ncnc(Nc4ccc(OCc5nccs5)c(Cl)c4)c3c2)=N1 — lower, 18.4%
- C=CCn1c(=O)c2cnc(Nc3ccc(N4CCN(C)CC4)cc3)nc2n1-c1cccc(C(C)(C)O)n1 — lower, 17.8%
- CC[C@H]1CN2CCc3cc(OC)c(OC)cc3[C@H]2C[C@@H]1C[C@@H]1NCCc2cc(OC)c(OC)cc21 — lower, 15.6%
- C1=CCOCc2cc(ccc2OCCN2CCCC2)Nc2nccc(n2)-c2cccc(c2)OCC1 — higher, 190%
- Clc1cccc(-c2nnnn2Cc2cccnc2)c1Cl — lower, 4.57%
- Cc1ccc(C(N)=O)cc1Nc1nccc(-c2cn(C(C)C)c3cnccc23)n1 — higher, 83.6%
- C1Cc2[nH]nc(-c3nn[nH]n3)c2C1 — lower, 5.57%
- CC(=O)Nc1nc(C)c(-c2ccc(Cl)c(S(=O)(=O)NCCO)c2)s1 — lower, -12.1%
- O=C(C=Cc1cccnc1)NCCCCC1CCN(C(=O)c2ccccc2)CC1 — lower, 7.62%
- Cc1nc2ccc(CN(C)c3ccc(C(=O)N[C@@H](CCC(=O)O)C(=O)O)s3)cc2c(=O)[nH]1 — lower, 4.85%
- O=C(Nc1ncc(-c2cc(C(F)F)nn2-c2c(Cl)cccc2Cl)s1)C1CC1 — lower, 26.6%
- Cc1ccc2nc(NC(=O)CSc3nc4c(c(=O)n3-c3ccccc3)SCC4)sc2c1 — lower, 10.1%

For `COc1ccc(CC2c3cc(OC)c(OC)cc3CC[N+]2(C)CCC(=O)OCCCCCOC(=O)CC[N+]2(C)CCc3cc(OC)c(OC)cc3C2Cc2ccc(OC)c(OC)c2)cc1OC` (stereo unspecified), the activity change, negative = inhibition was 7.2% [at 9.06 µM].

For `COc1cccc(Nc2c(C(N)=O)cnc3c(C)cc(S(=O)(=O)c4cccc(C(=O)N(C)C)c4)cc23)c1`, the “activity change, negative = inhibition” value was 70.2% [at 20.5 µM].

For `Cc1cc(Nc2cc(N3CCN(C)CC3)nc(C=Cc3ccccc3)n2)n[nH]1`, the “activity change, negative = inhibition” value was 62.7% [at 92.8 µM].
